Screen size: about 310,000 compounds; about 18,000 (5.8%) were called active. Another 22% or so got no clear call; they are omitted. The sample as a whole holds a higher share of actives than the screen did. Unmarked numbers belong to inactive results. The call rests on the fitted dose curve; in most records, active means well fitted inhibition curve with a large enough effect; inconclusive means small, poorly fitted or top-dose-only effect, or another doubt; inactive means no such curve, though single readings can be large or run the other way.
assay: Primary qHTS for delayed death inhibitors of the malarial parasite plastid, 48 hour incubation; details: P. falciparum luciferase growth in erythrocytes; series mostly up to 28.7 µM; activity change, negative = inhibition: at the top concentration
How it was run: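 Firefly luciferase activity from engineered P. falciparum reports growth; inhibitors lower the luminescent signal. Cultures contained 2% hematocrit erythrocytes at 0.1% final parasitemia.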
On the % scale 0 is the no-effect control and ±100 the full control effect; potency means the concentration at half of the fitted maximal effect.

Row | SMILES | activity change, negative = inhibition | Potency
1 | Cc1c(C(C)CCCO)oc(=O)c2c1Oc1c(C)c(C(C)C[C@@H](C)O)oc(=O)c1C2 (stereo partly specified) | -39.1% | –
2 | Cc1cccc(C)c1NC(=O)N1CC(C)OC(C)C1 (stereo unspecified) | -2.21% | –
3 | CN(CCc1ccccc1)c1ccc([N+](=O)[O-])cn1 | 39.2% | –
4 | Cc1ccc(NC(=O)COc2ccc(/C=N\NC(=O)c3cccnc3)cc2)cc1C | -4.91% | –
5 | Cc1ccccc1OCC(=O)Nc1ccc2c(c1)ncn2C | -39.5% | –
6 | CN(C)c1nc(Nc2ccc(Cl)c(Cl)c2)nc(N(C)C)n1 | -29.2% | –
7 | O=S(=O)(Nc1ccc(-c2ccc(N3CCOCC3)nn2)cc1)c1cc(Cl)ccc1Cl | -10.8% | –
8 | Cc1ccccc1N1CC(C(=O)Nc2ccc3c(c2)OCO3)CC1=O (stereo unspecified) | 5.88% | –
9 | CCOC(=O)c1ccc2[nH]c3c(c2c1)CCCC3NC=O (stereo unspecified) | 3.34% | –
10 | CN(C)S(=O)(=O)c1ccc(C(=O)NCCN=C2NS(=O)(=O)c3ccccc32)cc1 | 1.74% | –
11 | S=c1[nH]ccn1-c1ccc(Cl)cc1 | 165% | –
12 | CCC(=O)N1CCCc2ccccc21 | 0.0597% | –
13 | O=C(CN1CCCCCC1)N1c2ccccc2Sc2ccc(C(F)(F)F)cc21 | – | 13.1 µM (active)
14 | COc1ccc(C2=NN(C(=O)CSc3nc(=O)n4ccc(C)cc4n3)C(c3ccc(C)cc3)C2)cc1 (stereo unspecified) | – | 9.28 µM (active)
15 | O=C(NCc1cccnc1)c1cc(S(=O)(=O)N2CCOCC2)c(Cl)cc1Cl | 0.602% | –
16 | COC(=O)c1nc2n(n1)C(c1ccc([N+](=O)[O-])cc1)C(C(=O)Nc1ccc(Cl)cc1)=C(C)N2 (stereo unspecified) | – | 1.65 µM (active)
17 | CCOC(=O)c1ccc(NC(=O)c2nc[nH]c2C(=O)N[C@@H](CCCCNC(=O)OC(C)(C)C)C(=O)OC(C)(C)C)cc1 | – | 6.57 µM (active)
18 | COC(=O)c1ccc(CNC(=O)C2CCC(=O)N(Cc3cccc(F)c3)C2)cc1 (stereo unspecified) | -0.0903% | –
19 | Cc1cccc(N2CCN(c3ccc(NC(=O)/C=C\C(=O)O)cc3)CC2)c1 | – | 8.28 µM (active)
20 | O=c1ccc(S(=O)(=O)N2CCCC2)cn1Cc1nc(-c2ccccc2)no1 | -21.1% | –
21 | O=C(COc1ccccc1Cl)N1CCCCCCC1 | -18.6% | –
22 | C=CCN1C=C2C(=O)C(C)(OC(=O)CCc3ccccc3)C(=O)C=C2C=C1c1ccc(C#N)cc1 (stereo unspecified) | – | 11.7 µM (active)
23 | O=C(NCc1cccc(Cl)c1)C1CCC(=O)N(C2CC2)C1 (stereo unspecified) | -4.23% | –
24 | CS(=O)(=O)N(CC(=O)N1CCN(Cc2ccc3c(c2)OCO3)CC1)c1ccc2c(c1)OCO2 | -6.02% | –
25 | Cc1ccc(NC(=O)OCCNC(=O)c2ccncc2)cc1 | 20.4% | –
26 | Oc1ccc(N=Cc2c(O)ccc3ccccc23)cc1 | – | 9.28 µM (active)

Row | SMILES | activity change, negative = inhibition | Potency
27 | O=C(CN(CC1CCCO1)C(=O)CNS(=O)(=O)c1ccc(Cl)cc1)NCc1ccccc1 (stereo unspecified) | 3.72% | –
28 | CCNC(=O)c1ccc(OCC(=O)Nc2ccc(F)cc2)c(OC)c1 | -10% | –
29 | CCOC(=O)c1c(-c2ccccc2)oc2ccc(OCC(=O)NN)cc12 | -45.7% | –
30 | O=C(CCN1C(=O)[C@H]2CC=CC[C@H]2C1=O)NCc1nc(-c2ccccc2)no1 | 14.4% | –
31 | O=C(O)c1ccc(OCC2CCCO2)cc1 (stereo unspecified) | 10% | –
32 | Cc1c(C(=O)NC2CCCCC2)oc2ccccc12 | 71.4% | –
33 | CCc1nnc(NC(=O)CSCc2cc(=O)n3cc(C)sc3n2)s1 | -17.5% | –
34 | CC(C)(C)c1ccc(CN2C(=O)CN=C(c3ccccc3)c3ccccc32)cc1 | – | 2.08 µM (active)
35 | Cc1ccccc1Nc1nnc(SCC(=O)c2cc3ccccc3o2)s1 | 10.3% | –
36 | CC(C)c1ccc(Nc2ncccc2C#N)cc1 | 109% | –
37 | O=C(NCC(c1cccnc1)N1CCN(c2ccccc2)CC1)Oc1ccccc1 (stereo unspecified) | – | 13.1 µM (active)
38 | COc1ccc(NC(=O)c2nc(-n3nc(C)cc3C)ccc2Cl)cc1Cl | -20.1% | –
39 | O=C(NCc1ccncc1)C1CCCN(S(=O)(=O)c2ccc(Br)cc2)C1 (stereo unspecified) | -2.51% | –
40 | CCOC(=O)c1c(NC(=S)NC(=O)c2ccco2)sc2c1CCCC2 | 5.52% | –
41 | COCCNC(=O)c1ccc2c(c1)ncn2-c1ccc(C)c(Cl)c1 | -9.91% | –
42 | COCCNc1ncnc2c1nc1n2CCCC1 | 31.9% | –
43 | CCC(=O)c1ccc(OCC(=O)OCC(=O)NC2CCCCCC2)cc1 | -18.2% | –
44 | COc1ccccc1C(=O)COC(=O)CNS(=O)(=O)c1ccc(NC(C)=O)cc1 | 6.09% | –
45 | Cc1ccc(C2Nc3cccc4cccc(c34)N2)cc1 | 0% | –
46 | CC1=CC(C)(C)Nc2ccc(OC(=O)C(Cc3ccccc3)N3C(=O)C4CCCCC4C3=O)cc21 (stereo unspecified) | – | 13.1 µM (active)
47 | CN1CCN(C(=S)SCC(=O)Nc2ccc(Cl)cc2C(=O)c2ccccc2)CC1 | 0% | –
48 | CN(C)CCCO/N=C(\c1ccccc1)c1ccncc1 | 2.21% | –
49 | COc1cc(/C=C/C(=O)O)cc(S(=O)(=O)Nc2ccccc2C(=O)NCCc2ccccc2)c1OC | 38.7% | –
50 | O=[N+]([O-])c1ccc(N=Cc2c(O)ccc3ccccc23)cc1 | 15.8% | –
51 | COc1cc(OC)cc(C(=O)NCCCn2ccnc2)c1 | 17.8% | –

— PubChem BioAssay AID504832 (National Center for Advancing Translational Sciences (NCATS), 2011)
